According to PubChem BioAssay (NCATS):
Where “and” joins values, the source holds several entries; their conditions need not be identical. Equal values may be shown once. Inconclusive results are not listed. Where a call stands in place of a potency, no number is given. Unmarked numbers belong to inactive results. Calls of active or inactive are those of the source. Calls come from the whole dose curve; as a rule, active = well fitted curve in the direction sought with a large enough effect; inconclusive = small, poorly fitted or top-dose-only effect, or another doubt; inactive = no such curve, though single readings can be large; an effect the other way counts as inactive or inconclusive.

Assays:
[1] = tested on: HeLa; test: Primary qHTS to identify gynecologic anti-cancer compounds using libraries of approved drugs and bioactive compounds (AID 1345084); conditions: Gynecologic cancer cell panel viability, ATPlite luminescence, 48 h; series mostly up to 57.5 µM; note: nearly all actives have a fitted effect of over 55% in size
Outline: (§1)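 Five-concentration response, 48 h; readout is ATP-driven luciferase luminescence.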

[2] = tested on: Hek293T; test: as above; conditions: Gynecologic cancer cell panel viability, ATPlite luminescence, 48 h, control line for the selectivity index; series mostly up to 57.5 µM
Outline: as §1

[3] = tested on: JEG-3; test: as above; conditions: Gynecologic cancer cell panel viability, ATPlite luminescence, 48 h; series mostly up to 57.5 µM
Outline: as §1

[4] = tested on: OV90; test: as above; conditions: Gynecologic cancer cell panel viability, ATPlite luminescence, 48 h; series mostly up to 57.5 µM
Outline: as §1

[5] = tested on: PA-1; test: as above; conditions: Gynecologic cancer cell panel viability, ATPlite luminescence, 48 h; series mostly up to 57.5 µM
Outline: as §1

[6] = tested on: SKOV3; test: as above; conditions: Gynecologic cancer cell panel viability, ATPlite luminescence, 48 h; series mostly up to 57.5 µM
Outline: as §1

[7] = tested on: Tov-21-G; test: as above; conditions: Gynecologic cancer cell panel viability, ATPlite luminescence, 48 h; series mostly up to 57.5 µM
Outline: as §1

[8] = tested on: Tov112D; test: as above; conditions: Gynecologic cancer cell panel viability, ATPlite luminescence, 48 h; series mostly up to 57.5 µM
Outline: as §1

[9] = Drug repurposing screens with cells derived from glioblastoma tumor samples (AID 1345199); conditions: GBM patient neurospheres viability, ATP luminescence, 48 h; note: nearly all actives have a fitted effect of over 40% in size; note: potency is the fitted concentration of half-maximal effect
Outline: (§2)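 Primary testing used CD133+ neurospheres from four GBM patients, seven concentrations, 48 h exposure and ATP-based viability; confirmation added three slower-growing patient lines.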

[10] = tested on: astro; test: as above; conditions: viability, ATP luminescence, 48 h; series mostly up to 45.9 µM
Outline: as §2

[11] = at 45.9 µM (top of the series), tumour line B
[12] = at 45.9 µM (top of the series), tumour line D
[13] = at 46 µM (top of the series), tumour line A
[14] = at 46.1 µM (top of the series), tumour line C
[15] = at 20 µM (top of the series), tumour line C
[16] = at 21.2 µM (top of the series), tumour line B
[17] = at 21.2 µM (top of the series), tumour line D
[18] = at 21.3 µM (top of the series), tumour line A

SMILES | Potency [1] | Potency [2] | Potency [3] | Potency [4] | Potency [5] | Potency [6] | Potency [7] | Potency [8] | activity, negative = cell killing [9, 11] | activity, negative = cell killing [9, 12] | activity, negative = cell killing [9, 13] [%] | activity, negative = cell killing [9, 14] | Potency ([9]; tumour line A) | Potency [10] | activity, negative = cell killing [9, 15] [%] | activity, negative = cell killing [9, 16] [%] | activity, negative = cell killing [9, 17] [%] | activity, negative = cell killing [9, 18] [%]
Cc1noc(NS(=O)(=O)c2ccc(N)cc2)c1C | inactive | inactive | inactive | inactive | inactive | inactive | inactive | inactive | -5.33% and -3.65% | -24.3% and -9.55% | -16.5 | -22.2% and -6.01% |  |  |  |  |  | 
CCN(C)C(=O)Oc1cccc([C@H](C)N(C)C)c1 | inactive | inactive | inactive | inactive | inactive | inactive | inactive | inactive | -13.1% | -25.1% |  | -30% | 20 µM (active) |  |  |  |  | 
NCCCC(O)(P(=O)(O)O)P(=O)(O)O | inactive | inactive | inactive | inactive | inactive | inactive | inactive | inactive | -8.76% | 1.9% | -6.09 | -10.2% |  | inactive |  |  |  | 
CCn1cc(C(=O)O)c(=O)c2cc(F)c(N3CCNCC3)nc21 | inactive | inactive | inactive | inactive | inactive | inactive | inactive | inactive |  |  |  |  |  |  | -1.66 | -1.31 | -17.3 | -3.28
O=C(O)c1cn(C2CC2)c2cc(N3CCNCC3)c(F)cc2c1=O | inactive | inactive | inactive | inactive | inactive | inactive | inactive | inactive |  |  |  |  |  |  | -4.75 | -18.6 | 4.14 | 
CCn1cc(C(=O)O)c(=O)c2cc(F)c(N3CCN(C)CC3)cc21 | inactive | inactive | inactive | inactive | inactive | inactive | inactive | inactive | -12.6% | -0.981% |  | -19.8% |  |  |  |  |  | 
CCOC(=O)[C@H](CCc1ccccc1)N[C@H]1CS[C@H](c2cccs2)CN(CC(=O)O)C1=O | inactive | inactive | inactive | inactive | inactive | inactive | inactive | inactive | -5.27% | -7.87% | -16.7 | -21.6% |  |  |  |  |  | 
CC(C)OC(=O)OCOP(=O)(CO[C@H](C)Cn1cnc2c(N)ncnc21)OCOC(=O)OC(C)C | inactive | inactive | inactive | inactive | inactive | inactive | inactive | inactive | -7.36% | -12.2% | -9.04 | -6.09% |  | inactive |  |  |  | 
Cc1ncc([N+](=O)[O-])n1CCO | inactive | inactive | inactive | inactive | inactive | inactive | inactive | inactive | -7.77% | 10.9% | -19.2 | 12.6% |  | inactive |  |  |  | 
CN1CCN(c2c(F)cc3c(=O)c(C(=O)O)cn4c3c2OCN4C)CC1 | inactive | inactive | inactive | inactive | inactive | inactive | inactive | inactive | 0.422% | -17.1% | -24 | 18% |  | inactive |  |  |  | 
Cc1cccc(Nc2ccncc2S(=O)(=O)NC(=O)NC(C)C)c1 | inactive | inactive | inactive | inactive | inactive | inactive | inactive | inactive |  |  |  |  |  |  | -12.8 | -1.96 | -26 | -11
CC(C)C1CCC(C(=O)N[C@H](Cc2ccccc2)C(=O)O)CC1 (stereo partly drawn) | inactive | inactive | inactive | inactive | inactive | inactive | inactive | inactive | -7.58% | 5.65% | -15.4 | -13.4% |  |  |  |  |  | 
CCC(C)(C)c1ccc(CC(C)CN2C[C@@H](C)O[C@@H](C)C2)cc1 (stereo partly drawn) | inactive | inactive | inactive | inactive | inactive | inactive | inactive | inactive |  |  |  |  |  |  |  |  |  | 
Cc1nnc(NS(=O)(=O)c2ccc(N)cc2)s1 | inactive | inactive | inactive | inactive | inactive | inactive | inactive | inactive | 4.69% | 17.1% | 7.16 | 5.44% |  | inactive |  |  |  | 
CO[C@@H]1[C@@H](OC(N)=O)[C@@H](O)[C@H](Oc2ccc3c(O)c(NC(=O)c4ccc(O)c(CC=C(C)C)c4)c(=O)oc3c2C)OC1(C)C | inactive | inactive | inactive | inactive | inactive | inactive | inactive | inactive |  |  |  |  |  | inactive | -4.06 | -5.36 | -2.99 | -27.7
Nc1ccc(S(=O)(=O)Nc2ccccn2)cc1 | inactive | inactive | inactive | inactive | inactive | inactive | inactive | inactive |  |  |  |  |  |  | -7.01 | 0.146 | 5.31 | -9.41

SMILES | Potency [1] | Potency [2] | Potency [3] | Potency [4] | Potency [5] | Potency [6] | Potency [7] | Potency [8] | activity, negative = cell killing [9, 11] | activity, negative = cell killing [9, 12] | activity, negative = cell killing [9, 13] [%] | activity, negative = cell killing [9, 14] | Potency ([9]; tumour line A) | Potency [10] | activity, negative = cell killing [9, 15] [%] | activity, negative = cell killing [9, 16] [%] | activity, negative = cell killing [9, 17] [%] | activity, negative = cell killing [9, 18] [%]
O=S(=O)(c1cccc2cnccc12)N1CCCNCC1 | inactive | inactive | inactive | inactive | inactive | inactive | inactive | inactive | -0.368% | -10.7% | -20.9 | -21.1% |  | inactive |  |  |  | 
O=C(O)CCn1c2c(c3ccccc31)C[C@H](NS(=O)(=O)c1ccc(F)cc1)CC2 | inactive | inactive | inactive | inactive | inactive | inactive | inactive | inactive | -3.62% | -7.83% | -16.4 | -18.1% |  |  |  |  |  | 
CC1(C)[C@H](C(=O)O)N2C(=O)C[C@H]2S1(=O)=O | inactive | inactive | inactive | inactive | inactive | inactive | inactive | inactive | 1.79% | -3.83% | -4.41 | 9.89% |  |  |  |  |  | 
O=S(=O)(O)CCS | inactive | inactive | inactive | inactive | inactive | inactive | inactive | inactive | -4.82% | -6.41% | -21.8 | -18% |  | inactive |  |  |  | 
Cc1nnc(C(=O)NC(C)(C)c2nc(C(=O)NCc3ccc(F)cc3)c(O)c(=O)n2C)o1 | inactive | inactive | inactive | inactive | inactive | inactive | inactive | inactive | 5.76% | -4.7% | -16.1 | 13.1% |  | inactive |  |  |  | 
NC(=O)c1cccnc1 | inactive | inactive | inactive | inactive | inactive | inactive | inactive | inactive | -7.44% | -0.242% | -16 | 4.44% |  |  |  |  |  | 
CCOC(=O)c1ccc(C#Cc2ccc3c(c2)C(C)(C)CCS3)nc1 | inactive | inactive | inactive | inactive | inactive | inactive | inactive | inactive |  |  |  |  |  |  |  |  |  | 
O=C(NCC1CN(c2ccc(N3CCOCC3=O)cc2)C(=O)O1)c1ccc(Cl)s1 (stereo not drawn) | inactive | inactive | inactive | inactive | inactive | inactive | inactive | inactive |  |  |  |  |  |  |  |  |  | 
CCOCC(O)COc1ccc(NC(=O)CC[S+](C)C)cc1 (stereo not drawn) | inactive | inactive | inactive | inactive | inactive | inactive | inactive | inactive | -7.04% | -30.9% | -26.7 | -28.1% |  |  |  |  |  | 
CN(Cc1cc(Br)cc(Br)c1N)C1CCCCC1 | inactive | inactive | inactive | inactive | inactive | inactive | inactive | inactive | -30.4% |  |  | -4.61% | 5.62 µM (active) |  |  |  |  | 
C[C@]12C=CC(=O)C=C1CC[C@@H]1[C@@H]2C(=O)C[C@@]2(C)[C@H]1CC[C@]2(O)C(=O)CO | inactive | inactive | inactive | inactive | inactive | inactive | inactive | inactive | -6.23% | 5.45% |  | -7.06% |  |  |  |  |  | 
O=C(O)CSCC(=O)NC1CCSC1=O (stereo not drawn) | inactive | inactive | inactive | inactive | inactive | inactive | inactive | inactive | -7.24% |  |  | 18.1% |  |  |  |  |  | 
Cc1cc(NS(=O)(=O)c2ccc(N)cc2)no1 | inactive | inactive | inactive | inactive | inactive | inactive | inactive | inactive | 0.277% | -26.8% | -6.57 | 7.15% |  | inactive |  |  |  | 
C[C@@H]1CN(c2c(F)c(N)c3c(=O)c(C(=O)O)cn(C4CC4)c3c2F)C[C@H](C)N1 | inactive | inactive | inactive | inactive | inactive | inactive | inactive | inactive | -1.03% | -17% | -8 | -3.77% |  | inactive |  |  |  | 
COc1cnc(NS(=O)(=O)c2ccc(N)cc2)nc1 | inactive | inactive | inactive | inactive | inactive | inactive | inactive | inactive |  |  |  |  |  | inactive | -10.8 | -19.1 | -2.41 | -32
CCC(=O)O[C@]1(C(=O)SCF)[C@H](C)C[C@H]2[C@@H]3C[C@H](F)C4=CC(=O)C=C[C@]4(C)[C@@]3(F)[C@@H](O)C[C@@]21C | inactive | inactive | inactive | inactive | inactive | inactive | inactive | inactive |  |  |  |  |  |  | -9.5 | -18.7 | 13.1 | -14.8
